The nature of experiment [1]: Nuclear factor erythroid 2-related factor 2/antioxidant responsive element (Nrf2/ARE) small molecule agonists: qHTS cell viability counter screen in human keratinocytes (AID 1919968; active means well fitted curve in the direction sought with a large enough effect in the repeat runs; an effect the other way counts as inactive or inconclusive; further: nearly all actives have a fitted effect of over 55% in size; further: potency means the concentration at half of the fitted maximal effect). An outline of the steps: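 Cells of the KeratinoSens line were plated at 1,500 per well and left for 5 h before compound transfer from DMSO stocks. After a 23 h incubation (37 C, 5% CO2), CellTiter-Fluor was added. Signal was taken as fluorescence intensity 1 h later.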
A general note: Quantitative high-throughput screening tests each substance at several concentrations.

Experiment [2] can be described thus: Nuclear factor erythroid 2-related factor 2/antioxidant responsive element (Nrf2/ARE) small molecule agonists: luciferase reporter gene qHTS assay in human keratinocytes (AID 1919969). Further: nearly all actives have a fitted effect of over 35% in size. Background: Reporter assays use an easily measured gene product as a stand-in for the process of interest.
Experiment [3] deals with Gonadotropin-releasing hormone receptor (Homo sapiens) (UniProt P30968). In words: Human gonadotropin-releasing hormone receptor (GnRHR) small molecule agonists, calcium flux assay in GnRHR-HEK293 cells (AID 1920063). Further: nearly all actives have a fitted effect of over 35% in size. A digest of the protocol: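 Compounds dissolved in DMSO are pin-transferred onto dye-loaded GnRHR-HEK293 cells, which were seeded 18 h before at 37 C/5% CO2. Calcium signal is read as fluorescence intensity at 1 s intervals for 3 min.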
For orientation: A change in cytosolic calcium serves as a functional read-out for many receptors and channels.

Experiment [4] deals with KiSS-1 receptor (Homo sapiens) (UniProt Q969F8). Nature of the experiment: Human kisspeptin (KISS1R) small molecule agonists, calcium flux assay in KISS1R-HEK293 cells (AID 1920064; active means well fitted curve in the direction sought with a large enough effect in the repeat runs; an effect the other way counts as inactive or inconclusive). A digest of the protocol: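 Cell line: HEK293, stable human KISS1R. Dye loading 1 h at 37 C after 18 h culture. Read: kinetic fluorescence, 480/540 nm, 3 min at 1 s intervals.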
Experiment [5] can be described thus: p53 small molecule agonists, cell-based qHTS assay with human liver microsomes (AID 1963577). An outline of the steps: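 Compounds act here after metabolic activation: human liver microsomes and NADPH, both at 0.5 mg/mL final, were co-added to p53RE-bla cells. Incubation ran 16 h at 37 C, followed by LiveBLAzer detection.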
Experiment [6] in a line: p53 small molecule agonists, cell-based qHTS assay with rat liver microsomes (AID 1963578). An outline of the steps: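 Read-out is beta-lactamase reporter fluorescence (LiveBLAzer, 2 h, room temperature, dark) in p53RE-bla cells treated 16 h at 37 C with compound, rat liver microsomes and NADPH, both 0.5 mg/mL final.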
Experiment [7] can be described thus: p53 small molecule agonists, cell-based qHTS assay with human liver microsomes: qHTS cell viability counter screen (AID 1963579). Further: nearly all actives have a fitted effect of over 45% in size. Further: potency means the concentration at half of the fitted maximal effect. A digest of the protocol:
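Cells carrying the p53 response-element beta-lactamase reporter are treated for 16 h at 37 C with test compounds in the presence of human liver microsomes and NADPH (both 0.5 mg/mL final); ATP-based CellTiter-Glo luminescence then reports viability.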

Experiment [8] is described as follows: p53 small molecule agonists, cell-based qHTS assay with rat liver microsomes: qHTS cell viability counter screen (AID 1963580). Further: nearly all actives have a fitted effect of over 45% in size. Further: potency means the concentration at half of the fitted maximal effect. A digest of the protocol:
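Counter screen for cytotoxicity under metabolic activation: rat liver microsomes and NADPH, 0.5 mg/mL final each, added with compounds to p53RE-bla HCT-116 cells; 16 h at 37 C, then ATP luminescence read.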

A short description of experiment [9]: p53 small molecule agonists, cell-based qHTS assay: qHTS cell viability counter screen (AID 1963581). Further: nearly all actives have a fitted effect of over 45% in size. Further: potency means the concentration at half of the fitted maximal effect. A digest of the protocol: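 ATP content measured by luminescence in HCT-116 p53RE-bla cells treated 16 h at 37 C, same wells as the reporter screen.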
Experiment [10] is described as follows: p53 small molecule agonists, cell-based qHTS assay (AID 1963582; active means well fitted activation curve with a large enough effect in the signal ratio in the repeat runs, not every such curve was filed as active; the % refers to the signal ratio). A digest of the protocol:
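16 h compound exposure (37 C) of p53 response element–bla cells, preceded by 5 h recovery at 37 C/5% CO2; read-out via LiveBLAzer B/G FRET substrate, 2 h RT, fluorescence intensity.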

For experiment [11], the target named is 5-hydroxytryptamine receptor 2A (Homo sapiens) (UniProt P28223). Nature of the experiment: 5-hydroxytryptamine receptor 2A (HTR2A) small molecule agonists, cell-based qHTS assay (AID 1963587). Further: nearly all actives have a fitted effect of over 30% in size. A digest of the protocol:
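HTR2A-CHO cells, plated 18 h at 37 C/5% CO2, dye-loaded 1 h at 37 C; compounds in DMSO added by pin tool (agonist mode). Intracellular calcium flux read as kinetic fluorescence on FDSS over 2 min at 1 s intervals.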

Experiment [12] deals with Muscarinic acetylcholine receptor M1 (Homo sapiens) (UniProt P11229). Nature of the experiment: Cholinergic receptor muscarinic 1 (CHRM1) small molecule agonists, cell-based qHTS assay (AID 1963589). Further: nearly all actives have a fitted effect of over 35% in size. A digest of the protocol: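 Homogeneous fluorescence calcium flux, agonist mode. Human M1-expressing CHO cells; compound dosed at 15 concentrations, three independent runs; signal sampled every 1 sec.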

Experiment [13] in a line: cAMP Responsive Elements (CRE) small molecule agonists, cell-based qHTS assay (AID 1963590). A digest of the protocol:
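HEK 293T cells stably bearing CRE-bla were plated at 2,000 cells per well and rested 18 h. Compounds, positive controls or DMSO were added for 3 h at 37 C. LiveBLAzer B/G substrate was then loaded for 2 h at room temperature.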

A short description of experiment [14]: cAMP Responsive Elements (CRE) small molecule antagonists, cell-based qHTS assay (AID 1963591; active means well fitted inhibition curve with a large enough effect in the signal ratio in the repeat runs, not every such curve was filed as active; the % refers to the signal ratio). A digest of the protocol:
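First, CRE-bla HEK293T cells settled 18 h at 37 C. Next, compound and 0.25 uM final NKH477 were applied for 3 h. Last, LiveBLAzer B/G substrate was loaded for 2 h at room temperature.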

For experiment [15], the target named is D(2) dopamine receptor (Homo sapiens) (UniProt P14416). In words: Dopamine D2 receptor (DRD2) small molecule agonists, cell-based qHTS assay (AID 1963594). Further: nearly all actives have a fitted effect of over 35% in size. An outline of the steps:
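HEK293 cells stably expressing DRD2 were cultured 24 h at 37 C, then given Ro20-1724 (0.1 mM final) and compounds for 10 min at room temperature. NKH477 (200nM) was then added for 30 min. cAMP was read by HTRF.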

The target in experiment [16] is 5-hydroxytryptamine receptor 2A (Homo sapiens) (UniProt P28223). In words: 5-hydroxytryptamine receptor 2A (HTR2A) small molecule antagonists, cell-based qHTS assay (AID 1963586). Further: nearly all actives have a fitted effect of over 45% in size. Further: potency means the concentration at half of the fitted maximal effect. A digest of the protocol:
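CHO cells stably expressing human HTR2A were plated for 18 h at 37 C, then loaded with calcium dye for 1 h. Compounds were preincubated 5 min at room temperature before DOI (4 nM solution) was added. Kinetic fluorescence was read for 3 min.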

In experiment [17] the target is Muscarinic acetylcholine receptor M1 (Homo sapiens) (UniProt P11229). Nature of the experiment: Cholinergic receptor muscarinic 1 (CHRM1) small molecule antagonists, cell-based qHTS assay (AID 1963588). Further: nearly all actives have a fitted effect of over 40% in size. Further: potency means the concentration at half of the fitted maximal effect. A digest of the protocol:
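Compounds were tested at 15 concentrations in three independent runs. Dye-loaded CHRM1-CHO cells were exposed 5 min at room temperature before stimulation by acetylcholine added at 50nM. Intracellular calcium was read kinetically on FDSS for 3 min.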

For experiment [18], the target named is Beta-2 adrenergic receptor (Homo sapiens) (UniProt P07550). Nature of the experiment: Adrenergic beta2 receptor (ADRB2) small molecule antagonists, cell-based qHTS assay (AID 1963592). Further: series mostly up to about 92 µM; nearly all actives have a fitted effect of over 50% in size. An outline of the steps:
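Assay format: CHO-ADRB2 cells, 18-20hr seeding at 37C/5% CO2, then compound plus 1nM isoproterenol agonist mix for 0.5hr RT. Homogeneous time-resolved fluorescence cAMP detection after 1hr, expressed as 665/615 nm ratio.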

The target is the same in experiment [19]. In words: Adrenergic beta2 receptor (ADRB2) small molecule agonists, cell-based qHTS assay (AID 1963593).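 Further: CHO cells stably overexpressing human ADRB2.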 An outline of the steps: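 CHO cells stably over-expressing ADRB2 were plated overnight at 37C, then dosed with compounds plus a stimulation mix containing 100uM IBMX and 25uM Ro-20-1724 for 0.5hr at room temperature. cAMP was measured by HTRF competition, 1hr.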

Experiment [20] has as its target D(2) dopamine receptor (Homo sapiens) (UniProt P14416). In words: Dopamine D2 receptor (DRD2) small molecule antagonists, cell-based qHTS assay (AID 1963595; active means well fitted inhibition curve with a large enough effect in the signal ratio in the repeat runs, with a control signal flat; the % refers to the signal ratio). An outline of the steps:
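Antagonism was scored as restored cAMP in HEK293-DRD2 cells. These cells were stimulated with 200 nM NKH477 and 12 nM quinpirole for 30 min at room temperature, in the presence of 0.1 mM Ro20-1724.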

Values joined by “and” are separate entries in the source; they are usually repeats but may differ in a detail not shown here. Identical values can stand only once. Inconclusive results are not listed. A structure can be active in one record and inactive in another. Active and inactive are the calls of the source. Unless noted, the call rests on the fitted dose curve.

The text below walks through data of PubChem BioAssay (Tox21).
On the % scale 0 is the no-effect control and ±100 the full control effect.

Chain of D(2) dopamine receptor (Homo sapiens) (P14416 whole entry, looked up): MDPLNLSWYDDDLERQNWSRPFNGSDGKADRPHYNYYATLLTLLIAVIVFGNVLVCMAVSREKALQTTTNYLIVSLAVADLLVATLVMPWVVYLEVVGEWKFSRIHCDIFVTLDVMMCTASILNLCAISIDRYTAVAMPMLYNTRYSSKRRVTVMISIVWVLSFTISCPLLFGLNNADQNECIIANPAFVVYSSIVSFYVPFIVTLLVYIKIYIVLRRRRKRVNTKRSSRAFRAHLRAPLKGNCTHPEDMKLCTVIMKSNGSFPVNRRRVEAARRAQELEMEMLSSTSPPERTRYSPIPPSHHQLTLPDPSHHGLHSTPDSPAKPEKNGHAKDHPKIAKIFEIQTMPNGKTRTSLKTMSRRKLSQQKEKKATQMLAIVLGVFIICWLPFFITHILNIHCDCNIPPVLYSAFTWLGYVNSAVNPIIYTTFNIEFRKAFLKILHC
Chain of Gonadotropin-releasing hormone receptor (Homo sapiens) (P30968 whole entry, looked up): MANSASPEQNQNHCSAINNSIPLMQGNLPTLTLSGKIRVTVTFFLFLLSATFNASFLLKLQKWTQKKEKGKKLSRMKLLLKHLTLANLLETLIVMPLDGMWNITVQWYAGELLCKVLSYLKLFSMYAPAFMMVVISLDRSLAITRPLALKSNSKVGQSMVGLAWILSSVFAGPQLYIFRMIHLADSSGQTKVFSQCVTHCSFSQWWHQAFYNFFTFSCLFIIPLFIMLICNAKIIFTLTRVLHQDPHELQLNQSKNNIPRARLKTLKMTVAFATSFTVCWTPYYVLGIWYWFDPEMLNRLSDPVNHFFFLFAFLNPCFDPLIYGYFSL
Chain of 5-hydroxytryptamine receptor 2A (Homo sapiens) (P28223 whole entry, looked up): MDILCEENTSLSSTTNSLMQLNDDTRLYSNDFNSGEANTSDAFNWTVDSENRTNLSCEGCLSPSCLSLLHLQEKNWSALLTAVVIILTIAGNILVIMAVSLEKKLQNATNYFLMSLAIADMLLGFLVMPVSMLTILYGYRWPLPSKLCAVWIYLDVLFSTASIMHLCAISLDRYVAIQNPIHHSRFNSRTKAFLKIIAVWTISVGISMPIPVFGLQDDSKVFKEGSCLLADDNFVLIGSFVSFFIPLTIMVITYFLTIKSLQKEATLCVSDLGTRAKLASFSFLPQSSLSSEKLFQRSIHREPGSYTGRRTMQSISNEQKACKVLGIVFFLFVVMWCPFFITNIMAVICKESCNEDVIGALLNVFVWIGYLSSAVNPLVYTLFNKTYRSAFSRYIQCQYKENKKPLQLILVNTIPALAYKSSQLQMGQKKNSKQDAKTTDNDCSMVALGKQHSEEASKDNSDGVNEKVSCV
Chain of KiSS-1 receptor (Homo sapiens) (Q969F8 whole entry, looked up): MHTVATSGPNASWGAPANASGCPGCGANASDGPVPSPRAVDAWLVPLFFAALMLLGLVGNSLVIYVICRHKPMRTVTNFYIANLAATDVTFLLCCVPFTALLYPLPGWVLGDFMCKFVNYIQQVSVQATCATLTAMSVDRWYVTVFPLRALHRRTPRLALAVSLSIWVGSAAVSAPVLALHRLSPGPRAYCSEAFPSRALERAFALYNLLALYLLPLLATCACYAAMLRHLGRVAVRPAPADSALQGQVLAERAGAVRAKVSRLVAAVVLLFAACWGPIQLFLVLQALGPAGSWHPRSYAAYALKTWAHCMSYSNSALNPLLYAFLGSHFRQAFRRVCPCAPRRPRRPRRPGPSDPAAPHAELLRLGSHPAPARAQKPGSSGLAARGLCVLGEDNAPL
Chain of Beta-2 adrenergic receptor (Homo sapiens) (P07550 whole entry, looked up): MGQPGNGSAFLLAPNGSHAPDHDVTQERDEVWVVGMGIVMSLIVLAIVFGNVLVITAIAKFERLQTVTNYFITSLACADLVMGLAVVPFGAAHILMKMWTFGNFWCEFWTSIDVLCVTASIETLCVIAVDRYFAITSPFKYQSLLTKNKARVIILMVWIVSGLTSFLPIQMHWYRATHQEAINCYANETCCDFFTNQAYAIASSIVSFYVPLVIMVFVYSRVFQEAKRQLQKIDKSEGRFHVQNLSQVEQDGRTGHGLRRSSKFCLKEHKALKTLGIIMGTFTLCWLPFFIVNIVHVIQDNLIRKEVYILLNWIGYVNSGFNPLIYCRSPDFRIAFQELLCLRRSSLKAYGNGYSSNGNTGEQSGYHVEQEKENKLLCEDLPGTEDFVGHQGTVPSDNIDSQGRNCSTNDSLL
Chain of Muscarinic acetylcholine receptor M1 (Homo sapiens) (P11229 whole entry, looked up): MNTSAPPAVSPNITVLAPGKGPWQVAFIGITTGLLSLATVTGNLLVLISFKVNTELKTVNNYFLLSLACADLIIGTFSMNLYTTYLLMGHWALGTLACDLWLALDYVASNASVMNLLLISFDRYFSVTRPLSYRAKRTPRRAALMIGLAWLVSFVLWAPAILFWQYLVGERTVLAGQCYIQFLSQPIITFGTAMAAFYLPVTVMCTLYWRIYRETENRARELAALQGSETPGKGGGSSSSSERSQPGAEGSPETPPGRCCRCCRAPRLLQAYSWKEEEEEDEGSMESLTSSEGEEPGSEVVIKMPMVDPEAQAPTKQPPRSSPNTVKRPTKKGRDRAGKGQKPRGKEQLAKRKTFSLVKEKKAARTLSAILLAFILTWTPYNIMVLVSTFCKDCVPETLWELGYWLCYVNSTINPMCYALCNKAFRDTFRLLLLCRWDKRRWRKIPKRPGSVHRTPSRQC

As for `NC(=NCCCCCCN=C(N)/N=C(\N)Nc1ccc(Cl)cc1)/N=C(\N)Nc1ccc(Cl)cc1`, the Potency is 24.2 µM (active) [middle of 5 runs] in experiment [1]; 40.4 µM (active) and 28.7 µM (active) and inactive in [7]; 32.1 µM (active) and 41.5 µM (active) and inactive in experiment [8]; 45.3 µM (active) and inactive in experiment [9]. Further, the Potency entry in experiment [2], in [3], in [4], in experiment [5], in [6] and in [10] was “inactive” throughout. Further, the Potency entry in [11], in [12], in [13], in experiment [14] and in experiment [15] was “inactive” in each case.
Consider `O=C(OCc1ccccc1)c1ccccc1`, for which the Potency entry in experiment [1], in experiment [2], in experiment [3], in experiment [4], in [8] and in [9] was “inactive” in each case. Moreover, the Potency result in [16], in experiment [11], in [17], in [12], in [13] and in experiment [14] was “inactive” throughout. The Potency result in experiment [18], in experiment [19], in experiment [15] and in [20] was “inactive” in each case.
As for `CCn1cc(C(=O)O)c(=O)c2ccc(C)nc21`, the Potency entry in experiment [1], in [2], in experiment [3], in experiment [4], in experiment [9] and in experiment [11] was “inactive” in each case. The Potency entry in experiment [17], in experiment [18], in experiment [19], in experiment [15] and in experiment [20] was “inactive” throughout. In addition, the Potency entry in experiment [16] is “inactive and 3.34 µM (active)”.
In the case of `O=C(O)[C@H](O)[C@@H](O)[C@H](O)[C@H](O)CO`, the Potency result in [1], in experiment [2], in experiment [3], in experiment [4], in [8] and in experiment [9] was “inactive” each time. Besides, the Potency result in [16], in experiment [11], in experiment [17], in experiment [12], in [13] and in experiment [14] was “inactive” in each case. Besides, the Potency result in experiment [18], in experiment [15] and in experiment [20] was “inactive” throughout.
As for `Cc1ccc(C)c(S(=O)(=O)O)c1`, the Potency entry in experiment [1], in [2], in experiment [3], in experiment [4], in experiment [5] and in experiment [6] was “inactive” each time. Further, the Potency entry in [7], in experiment [8], in experiment [9], in [10], in [16] and in experiment [11] was “inactive” in each case. For the same compound, the Potency entry in [17], in experiment [12], in experiment [13], in experiment [14], in [18] and in experiment [19] was “inactive” in each case. Besides, the Potency entry in experiment [15] and in experiment [20] was “inactive” in each case.
In the case of `CS(=O)(=O)c1ccc([C@@H](O)[C@@H](CO)NC(=O)C(Cl)Cl)cc1`, the Potency entry in experiment [1], in [2], in experiment [3], in experiment [4], in experiment [5] and in [6] was “inactive” throughout. Further, the Potency entry in [7], in [8], in experiment [9], in [10], in experiment [13] and in experiment [14] was “inactive” in each case. Further, the Potency entry in experiment [18], in experiment [15] and in experiment [20] was “inactive” throughout.
For `Cc1ccc(O)cc1`, the Potency entry in [1], in experiment [2], in experiment [3], in [4], in [5] and in experiment [6] was “inactive” each time. Besides, the Potency entry in experiment [7], in [8], in experiment [9], in experiment [10], in experiment [16] and in experiment [11] was “inactive” in each case. In addition, the Potency entry in [17], in [12], in experiment [13], in experiment [14], in [18] and in [19] was “inactive” in each case. For the same compound, the Potency result in experiment [15] and in experiment [20] was “inactive” each time.
Regarding `O=C=NCCCCCCN=C=O`, the Potency result in [1], in [2], in experiment [3], in [4], in [5] and in [6] was “inactive” throughout. Also, the Potency entry in [7], in experiment [8], in [9], in experiment [10], in [16] and in experiment [11] was “inactive” each time. For the same compound, the Potency result in experiment [12], in [13], in experiment [14], in experiment [18], in experiment [19] and in [15] was “inactive” in each case. Also, the Potency result in experiment [20] was “inactive”. In addition, in [17], the Potency result was “inactive and 27 µM (active)”.
